Data: PubChem BioAssay (NCATS)
Results filed as inconclusive are left out. A number with no mark means an inactive call. Active and inactive are the calls of the source. Calls follow the shape of the dose curve; as a rule, active = well fitted inhibition curve with a large enough effect; inconclusive = small, poorly fitted or top-dose-only effect; inactive = flat fitted curve, though single readings scatter.
% is scaled to controls: 0 for no effect and ±100 for the full control effect; potency is read from the fitted curve at half-maximal effect.

These compounds were tested against Ubiquitin carboxyl-terminal hydrolase 1 (Homo sapiens) (UniProt O94782) (assay: Inhibitors of USP1/UAF1: Pilot qHTS (AID 504865; also: nearly all actives have a fitted effect of over 35% in size;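 as to activity change, negative = inhibition: rhodamine fluorescence freed from ubiquitin-rhodamine substrate followed over time; top concentration of the series differs between compounds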)). Details: purified USP1/UAF1, Ub-rhodamine cleavage fluorescence; series mostly up to 114 µM; activity change, negative = inhibition: at the top concentration.
Chain of Ubiquitin carboxyl-terminal hydrolase 1 (Homo sapiens) (O94782 whole entry, looked up): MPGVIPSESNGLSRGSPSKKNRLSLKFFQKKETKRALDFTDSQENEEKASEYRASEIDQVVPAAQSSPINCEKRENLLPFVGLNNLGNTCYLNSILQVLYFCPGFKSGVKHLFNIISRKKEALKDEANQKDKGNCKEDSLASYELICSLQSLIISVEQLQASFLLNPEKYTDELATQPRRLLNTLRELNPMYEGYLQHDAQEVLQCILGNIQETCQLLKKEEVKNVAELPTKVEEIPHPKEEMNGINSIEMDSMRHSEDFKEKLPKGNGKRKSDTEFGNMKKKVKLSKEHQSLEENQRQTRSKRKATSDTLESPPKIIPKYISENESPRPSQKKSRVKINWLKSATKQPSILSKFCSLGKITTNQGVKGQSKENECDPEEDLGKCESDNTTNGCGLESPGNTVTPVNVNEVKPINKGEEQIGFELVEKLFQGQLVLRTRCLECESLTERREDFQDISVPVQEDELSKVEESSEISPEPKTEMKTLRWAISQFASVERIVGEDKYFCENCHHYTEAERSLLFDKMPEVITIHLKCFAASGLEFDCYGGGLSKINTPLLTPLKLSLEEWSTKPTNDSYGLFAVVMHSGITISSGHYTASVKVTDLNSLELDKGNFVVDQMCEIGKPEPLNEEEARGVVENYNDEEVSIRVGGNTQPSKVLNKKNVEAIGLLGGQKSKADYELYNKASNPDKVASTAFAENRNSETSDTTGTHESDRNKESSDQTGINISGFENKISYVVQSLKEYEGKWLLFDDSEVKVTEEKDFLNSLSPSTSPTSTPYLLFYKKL
Excerpt: Deubiquitinating enzymes (DUBs) are a class of enzymes that can cleave isopeptide bond formed between the C-terminal carboxylate of ubiquitin and a lysine side-chain amino group on the target protein. Among them, ubiquitin specific proteases (USPs) constitute the largest DUB family. Human USPs are emerging as promising targets for pharmacological intervention because of their connection to a number of human diseases, including prostate, colon and breast cancer (1, 2), pediatric acute lymphoblastic leukemia (3), and familial cylindromatosis (4). The advantage of inhibiting USPs lies in the potential specificity of therapeutic intervention that can lead to better efficacy and reduce nonspecific side effects.
In a collaboration between the University of Delaware and the NIH Chemical Genomics Center, a high-throughput screen assay was developed to screen for USP1/UAF1 inhibitors. This miniaturized assay has a fluorescent read-out and is used to screen the NIH Molecular Libraries Small Molecule Repository (MLSMR) in order to identify a small molecule that inhibits USP1.
NIH Chemical Genomics Center [NCGC]
NIH Molecular Libraries Probe Centers Network [MLPCN]
Assay Submitter (PI): Zhihao Zhuang, University of Delaware
1. Priolo, C., et al. (2006) The isopeptidase USP2a protects human prostate cancer from apoptosis. Cancer Res 66, 8625-8632
2. Popov, N., et al. (2007) The ubiquitin-specific protease USP28 is required for MYC stability. Nat Cell Biol 9, 765-774
3. De Pitta, C., et al. (2005) A leukemia-enriched cDNA microarray platform identifies new transcripts with relevance to the biology of pediatric acute lymphoblastic leukemia. Haematologica 90, 890-898
4. Kovalenko, A., et al. (2003) The tumour suppressor CYLD negatively regulates NF-kappaB signalling by deubiquitination. Nature 424, 801-805
3 microliters of reagents (buffer in columns 3 and 4 as negative control and 1nM USP1/UAF1 complex in columns 1, 2, and 5-48) are dispensed into Greiner black solid bottom 1536-well assay plates. Compounds are then transferred via Kalypsys pin tool equipped with 1536-pin array (10nl slotted pins, V&P Scientific, San Diego, CA). Following an incubation step of 15 min at room temperature, 1ul of Ub-Rho substrate (150nM final concentration) is added to initiate the reaction. The plates are immediately centrifuged at 1000 rpm for 15 seconds, and subsequently transferred to a ViewLux high-throughput CCD imager (PerkinElmer) wherein kinetic measurements of fluorescence are acquired using 480 nm excitation/540 nm emission filter set (6 reads every 60 seconds, see Table 1). All reagents are diluted in an assay buffer consisting of 50mM HEPES (pH 7.8), 0.5mM EDTA, 0.1 mg/ml BSA, 1mM TCEP, and 0.01% Tween-20.
CS(=O)(=O)Nc1c(O)ccc2c1CCC[C@H]2C1=NCCN1 was tested, and the “activity change, negative = inhibition” value was -7.29%. C[C@](N)(C(=O)O)c1ccc(-c2nn[nH]n2)cc1 was tested, and the “activity change, negative = inhibition” value was 5.44%. For CCOC(OCC)P(=O)(O)CCCNCc1ccc(Cl)c(Cl)c1, the “activity change, negative = inhibition” value was 0.324%. CCCCCC(=O)O[C@H](CC(=O)O)C[N+](C)(C)C was tested, and the “activity change, negative = inhibition” value was 1.79%. With CC[N+](CC)(CC)CCOc1ccc(/C=C\c2ccccc2)cc1 the “activity change, negative = inhibition” value was -6.59%. C[C@@]12C(=O)OC(=O)[C@@]1(C)[C@@H]1CC[C@@H]2O1 was tested, and the “activity change, negative = inhibition” value was -11.9%. In the case of Oc1cc2c(c(Cl)c1O)CCNCC2c1ccccc1 (stereo not given), the “activity change, negative = inhibition” value is reported as -13.5%. N[C@H](C(=O)O)[C@H](OCc1ccccc1)C(=O)O was tested, and the “activity change, negative = inhibition” value was -5.95%. In the case of CC(=O)ON(C(C)=O)S(=O)(=O)c1ccc(Cl)cc1, the “activity change, negative = inhibition” value is reported as -5.39%. For Cc1cc(C)cc(C(=O)N(C)[C@H](Cc2ccc(-c3ccccc3)cc2)C(=O)N[C@@H](Cc2c[nH]c3ccccc23)C(=O)O)c1, the Potency was 79.4 µM (active). CC[C@]1(O)C[C@@H]2CN(CCc3c([nH]c4ccccc34)[C@](C(=O)OC)(c3cc4c(cc3OC)N(C)[C@H]3[C@](O)(C(=O)OC)[C@@H](C(=O)OC)[C@@]5(CC)C=CCN6CC[C@@]43[C@@H]65)C2)C1 was tested, and the “activity change, negative = inhibition” value was -5.27%. For O=C(O)c1c2ccccc2cc2ccccc12, the “activity change, negative = inhibition” value was -11.7%. In the case of NC1(C(=O)O)CCC1, the “activity change, negative = inhibition” value is reported as -10.8%. With CNC(=O)[C@H]1O[C@H](n2cnc3c(NCc4cccc(I)c4)ncnc32)[C@@H](O)[C@@H]1O the “activity change, negative = inhibition” value was -10.9%. For COc1ccccc1N1CCN(CCN2C(=O)c3ccccc3C(C)(C)C2=O)CC1, the “activity change, negative = inhibition” value was -6.83%. For N[C@@H](C(=O)O)c1ccc(C(=O)O)c(C(=O)O)c1, the Potency was “inactive”. CC(C)=CCC/C(C)=C/CC/C(C)=C/CO was tested, and the “activity change, negative = inhibition” value was -6.17%. CCCCCCN(CCCCCC)C(=O)Cc1c(-c2ccc(Cl)cc2)[nH]c2ccc(Cl)cc12 was tested, and the “activity change, negative = inhibition” value was -9.45%. In the case of CN1Cc2c(C(=O)OC(C)(C)C)ncn2-c2ccsc2C1=O, the “activity change, negative = inhibition” value is reported as 1.37%. In the case of O=C(O)COc1cccc(-c2ocnc2-c2nc(-c3ccccc3)c(-c3ccccc3)o2)c1, the Potency is reported as 39.8 µM (active). With O=[N+]([O-])c1ccc2cn[nH]c2c1 the “activity change, negative = inhibition” value was -2%. With CCCCNC(=O)[C@@H]1Cc2ccccc2N1C(=O)[C@H](N)CC the “activity change, negative = inhibition” value was 4.59%. For c1cc2c3c(c1)c1c(n3CCNC2)CCCC1, the “activity change, negative = inhibition” value was -7.84%. For NC(N)=NN=Cc1c(Cl)cccc1Cl, the Potency was “inactive”. With Cc1cc(Cn2cnc3c2C[C@@H](C(=O)O)N(C(=O)C(c2ccccc2)c2ccccc2)C3)ccc1N(C)C the “activity change, negative = inhibition” value was -8.21%. In the case of NCCCCCCNS(=O)(=O)c1cccc2c(Cl)cccc12, the “activity change, negative = inhibition” value is reported as -3.49%. COc1cc(OC)c2ccc(=O)oc2c1 was tested, and the “activity change, negative = inhibition” value was 1.76%. N[C@@H](CO)C(=O)O was tested, and the Potency was “inactive”. For COC(=O)[C@@H]1[C@@H]2C[C@H]3c4[nH]c5ccccc5c4CCN3C[C@@H]2CC[C@@H]1O, the Potency was “inactive”. In the case of N[C@](CC1c2ccccc2Oc2ccccc21)(C(=O)O)[C@@H]1C[C@@H]1C(=O)O, the “activity change, negative = inhibition” value is reported as -4.51%. With O=C1c2ccc(O)c(O)c2C(=O)c2c(O)ccc(O)c21 the Potency was 79.4 µM (active). COc1cc(N)c(Cl)cc1C(=O)OCCCN1CCCCC1 was tested, and the “activity change, negative = inhibition” value was -7.6%. In the case of Nc1nc(Nc2ccccc2)nc2c1ncn2[C@@H]1O[C@@H](CO)[C@H](O)[C@H]1O, the “activity change, negative = inhibition” value is reported as -16.3%. CCCn1c(=O)c2[nH]c(-c3ccccc3)nc2n(CCC)c1=O was tested, and the “activity change, negative = inhibition” value was -2.77%. With O=C(O)CC/C=C\C[C@@H]1CO[C@H](c2ccccc2Cl)O[C@@H]1c1ccccc1O the “activity change, negative = inhibition” value was 0.246%. For CC(=O)O[C@H](CC(=O)O)C[N+](C)(C)C, the “activity change, negative = inhibition” value was 6.52%. With CC(C)NC[C@@H](O)COc1cccc2[nH]ccc12 the “activity change, negative = inhibition” value was 12.8% [at 54.9 µM]. In the case of O=C(O)c1ccc2c3c1cccc3c(=O)n1c3ccccc3nc21, the “activity change, negative = inhibition” value is reported as -13.7%. For CC(C)(C)NC[C@H](O)c1ccc(O)c(CO)c1, the “activity change, negative = inhibition” value was 1.47% [at 54.9 µM]. For COc1ccccc1N1CCN(C[C@@H](O)COc2cccc3ccccc23)CC1, the “activity change, negative = inhibition” value was -1.41% [at 54.9 µM].
